Assay results from PubChem BioAssay AID1053185 (Broad Institute, 2014).
Potency and affinity values are given separately. Unmarked numbers belong to inactive results.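 The calls were made as follows: active = cell killing with fitted half-maximal concentration at most twice the top valid dose; inconclusive = flat partial loss of 30 to 70%, or poor fit; inactive = the rest.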

test: cytotoxicity in HEK293 cells, dose response, cytotoxicity control, cell-based, cherry-picked samples (AID 1053185); conditions: HEK293T viability, ATP luminescence, 72 h; series mostly up to 26 µM; activity change, negative = cytotoxicity: at the top concentration

Compound | activity change, negative = cytotoxicity
CO[C@@H](CN(C)Cc1cc(F)ccc1F)[C@@H](C)CN(C(=O)Nc1ccc(C(F)(F)F)cc1)[C@H](C)CO | -11.8%
O=S(=O)(c1ccc(F)cc1)N1C[C@@H]2N[C@H](C1)C2c1ccc(/C=C/c2ccccc2)cc1 (some centres undefined) | -2.66%
COc1ccc2c3c(n(C)c2c1)[C@@H](CO)N(CC1CC1)CC31CN(C(=O)c2ccc3c(c2)OCO3)C1 | -7.78%
C[C@@H]1CN([C@@H](C)CO)C(=O)Cc2cc(NC(=O)C3CCCCC3)ccc2O[C@@H]1CN(C)Cc1ccc(Cl)c(Cl)c1 | -9.84%
CNC[C@@H]1Oc2cc(C#Cc3ccccc3OC)ccc2S(=O)(=O)N([C@H](C)CO)C[C@H]1C | -0.997%
COc1cc(CN2C[C@@H]3N[C@H](C2)C3c2ccc(-c3ccc(C#N)cc3)cc2)cc(OC)c1 (some centres undefined) | -1.68%
C/C=C/c1ccc([C@H]2[C@@H](CO)N3C(=O)CN(Cc4ccc(F)cc4)C[C@@H]23)cc1 | -5.85%
CN(C)C(=O)c1cccc(-c2ccc(C3[C@@H]4CN(Cc5ccccc5F)C[C@H]3N4)cc2)c1 (some centres undefined) | -7.48% [at 23.5 µM]
COc1cccc(-c2cccc(-c3nc(C(=O)Nc4ccc(-c5ccccc5)cc4)cc4c3[C@@H](CCO)N(S(=O)C(C)(C)C)C4)c2)c1 (some centres undefined) | -5.79%
